Data published in PubChem BioAssay AID463173 (ICCB-Longwood Screening Facility, Harvard Medical School, 2010).
Screen size: about 52,000 compounds; about 4,300 (8.3%) were called active. No stated cut-off is given here; in the data, active means survival mostly below about 52% (no sharp cut-off); inactive means mostly above about 56%. The list comes from a sample in which actives are over-represented; it also holds similar structures and randomly drawn compounds.

system: DeltatarO mutant; assay: growth inhibition of S. aureus wild type versus tarO mutant, primary screen, teichoic acid synthesis inhibitors, RN4220, OD600 (AID 463173); conditions: OD600, 18 h, hits give low values, screened at 18.75 µg/mL (by protocol)

| SMILES | survival |
| --- | --- |
| CCOC(=O)c1c(NC(=O)Cn2nnc3ccccc32)sc2c1CCC(C)C2 (stereo not drawn) | 64% (inactive) |
| CCCOc1ccc(-c2nc(N3CCC(C)CC3)c3ccccc3n2)cc1 | -1% (active) |
| CCOC(=O)c1ccccc1NC(=O)Nc1cc2c(cc1N1CCCCC1)n(C)c(=O)n2C | 76% (inactive) |
| CCc1ccc(C2NC(=O)c3[nH]nc(-c4cccc(OC)c4)c32)cc1 (stereo not drawn) | 54% (inactive) |
| COc1ccc(CNC(=O)c2cn(-c3cccc(OC)c3)c(=O)c3ccccc23)cc1 | 67% (inactive) |
| CCOc1ccccc1NC(=O)C(=O)NCC(c1cccnc1)N1CCN(c2ccccc2)CC1 (stereo not drawn) | 54% (inactive) |
| CNS(=O)(=O)c1cn(CC(=O)Nc2ccc(OC)c(Cl)c2)cc1S(=O)(=O)NC | 74% (inactive) |
| Cc1ccccc1OCCSc1nc2ccc(NC(=O)c3ccco3)cc2s1 | 25% (active) |
| Cc1ccc(S(=O)(=O)c2nnn(CC(=O)Nc3ccccc3C)c2N)cc1C | 91% (inactive) |
| O=S(=O)(c1ccccc1)c1nc(-c2ccc(F)cc2)oc1N1CCOCC1 | 90% (inactive) |
| Cc1cn(C)c(CC(=O)NCc2cccc(Cl)c2)c1C(=O)O | 20% (active) |
| Cc1cccn2c(=O)c(C(=O)NCCc3ccc(S(N)(=O)=O)cc3)c(O)nc12 | 51% (inactive) |
| COc1ccc2c(c1)Cc1sc(NC(=O)c3cccc(F)c3)nc1-2 | 67% (inactive) |
| CCc1ccc(CNc2ccc3c(c2)ncn3C(C)(C)C)cc1 | -16% (active) |
| Cc1cccc(N(CC(=O)NCc2ccccc2)S(C)(=O)=O)c1C | 70% (inactive) |
| O=C(Cn1nnc2sc(-c3ccccc3)cc2c1=O)Nc1cccc(C(F)(F)F)c1 | 40% (inactive) |
| COc1ccc(NC(=O)Cn2c(=O)n(-c3ccc(CC(=O)NCC4CCCO4)cc3)c(=O)c3ccccc32)c(OC)c1 (stereo not drawn) | 102% (inactive) |
| Cc1nc2cccnc2n1-c1cccc(C(=O)NCCc2ccc(S(N)(=O)=O)cc2)c1 | 85% (inactive) |
| Cc1ccc(Cl)cc1NC(=O)Cn1c(=O)n(Cc2ccccc2)c(=O)c2oc3ccccc3c21 | 81% (inactive) |
| CCOC(=O)CSc1nc2ccccc2c(=O)n1-c1ccc(C(=O)NCCOC)cc1 | 96% (inactive) |
| Fc1ccc(CNc2nc(-c3ccccc3)cc(C(F)(F)F)n2)cc1 | 4% (active) |
| Cc1ccc(S(=O)(=O)N2CCN(C(=O)c3c(C)nn(-c4ccccc4)c3Cl)CC2)cc1 | 63% (inactive) |
| COc1ccccc1NC(=O)C1=C(C)Nc2nc(SCc3cc(C)ccc3C)nn2C1c1ccccc1 (stereo not drawn) | 116% (inactive) |
| CC1CCN(CC(=O)Nc2ccc3ccccc3c2)CC1 | 107% (inactive) |

| SMILES | survival |
| --- | --- |
| COc1nc(-c2ccccc2)ccc1-c1noc(C(C)C)n1 | 91% (inactive) |
| O=S(=O)(c1ccc(-c2csc(=Nc3ccc(F)cc3)n2CCCCCCO)cc1)N1CCCC1 | 56% (inactive) |
| Cc1cccc(C)c1Nc1c(-c2cccs2)nc2ncccn12 | 76% (inactive) |
| CS(=O)(=O)N(CC(=O)NCCc1ccccc1)c1cc(C(F)(F)F)ccc1Cl | 68% (inactive) |
| COc1ccc(C2CC(=O)Nc3c2c(=O)[nH]c2nc4ccccc4n32)cc1 (stereo not drawn) | 66% (inactive) |
| COc1ccc(Nc2nc3ccccc3c3nnc(C)n23)cc1Cl | 48% (inactive) |
| COc1ccc(-c2cc(C(=O)NCc3ccc(F)cc3)c3c(-c4ccc(F)cc4)[nH]nc3n2)cc1OC | 72% (inactive) |
| CCCCn1cc2c(c1-c1ccc(Br)cc1)c(=O)n(C)c(=O)n2C | 58% (inactive) |
| Cc1cc(=O)n2nc(N3CCC(C(=O)NCCCOC(C)C)CC3)sc2n1 | 100% (inactive) |
| COCCn1c(SCC(=O)c2ccccc2)nc2cc(C(=O)NC3CCCC3)ccc2c1=O | 87% (inactive) |
| Cc1cc2c(cc1S(=O)(=O)NCc1ccc(N(C)C)cc1)OCC(=O)N2 | 80% (inactive) |
| CCCc1nc2sc3c(N4CCC(C)CC4)ncnc3c2c2c1CCCC2 | 61% (inactive) |
| CCN1CCN(CCCNC(=O)c2cc3c(s2)-c2c(C)cccc2OC3)CC1 | 102% (inactive) |
| Cc1ccc2nc(-c3ccc(Cl)c(NC(=O)COc4ccc([N+](=O)[O-])cc4)c3)oc2c1 | 54% (inactive) |
| CCOC(=O)c1c(-c2ccc(OC)cc2)oc2ccc(OCc3ccccc3C)cc12 | 51% (inactive) |
| CC(=O)Nc1cccc(NC(=O)CCn2cnc3cc(C)c(C)cc32)c1 | 62% (inactive) |
| COc1ccc(NC(=O)c2c(NC(=O)C(F)(F)F)sc3c2CCCCC3)cc1 | 2% (active) |
| COc1cccc(Nc2cc(-c3ccccc3)nc(C)n2)c1 | 37% (active) |
| Cc1ccc(-n2ncc(C(=O)NC3CCCCC3)c2C2CCN(C(=O)OC(C)(C)C)CC2)cc1 | 116% (inactive) |
| Cc1cc(Br)ccc1NC(=O)CCNS(=O)(=O)c1cccc2nonc12 | 43% (active) |
| COc1ccc(CNC(=O)C2(c3cccs3)CCOCC2)cc1 | 72% (inactive) |
| CCN(Cc1ccccc1)Cc1c(O)ccc2c(=O)c(-c3ccccc3Cl)c(C(F)(F)F)oc12 | 74% (inactive) |
| O=C(COc1ccccc1)Nc1sc2c(c1C(=O)Nc1ccccc1Cl)CCCCC2 | 56% (active) |
| CCOc1ccc(C(=O)NCCc2sc(-c3ccc(OC)c(OC)c3)nc2C)cc1 | 109% (inactive) |

| SMILES | survival |
| --- | --- |
| CC(=O)c1c(C)oc2ccc(N(C(=O)Oc3ccccc3)S(=O)(=O)c3ccc(Cl)cc3)cc12 | 75% (inactive) |
| CCSc1nc2n(n1)C(c1ccc(C(=O)O)cc1)C(C(=O)Nc1ccccc1C)=C(C)N2 (stereo not drawn) | 84% (inactive) |
| COc1ccc(NC(=O)CCCc2nc(-c3ccco3)no2)c(OC)c1 | 107% (inactive) |
| Cc1ccc(Cl)cc1N1CCN(CCCNC(=O)c2nnc(Cc3cccc(Cl)c3)o2)CC1 | 25% (active) |
| Cc1ccc(NC(=O)C(Cc2ccccc2)NS(=O)(=O)c2cccs2)cc1Cl (stereo not drawn) | 90% (inactive) |
| CCCN(CCC)C(=O)CSc1nc2sc3c(c2c(=O)n1-c1ccccc1)CCN(C(C)=O)C3 | 178% (inactive) |
| CCOC(=O)c1cc2oc(C)cc2n1CC(=O)N(C)C1CCCCC1 | 92% (inactive) |
| COC(=O)c1sccc1S(=O)(=O)N(CC(=O)Nc1c(C)cccc1C)c1ccc(C)c(C)c1 | 94% (inactive) |
| COC(=O)CNC(=O)C1CCN(c2nc(C)cc(-c3ccccc3)n2)CC1 | 96% (inactive) |
| CC(=O)Nc1c(C(=O)Nc2cccc(C)c2)nnn1-c1ccc(C)cc1 | 69% (active) |
| COc1ccc(CN2C3CCCC2CC(NC(=O)NC2CCCCC2)C3)cc1 (stereo not drawn) | 85% (inactive) |
| Cc1ccc(NC(=O)CSc2nc3ccccc3n2CC(=O)N2CCC(C)CC2)cc1C | 17% (active) |
| Cc1cc(C)cc(OCC(=O)NCCc2nc3ccccc3[nH]2)c1 | 109% (inactive) |
| COc1ccc(CCNC(=O)CSc2ncc3c(n2)-c2cc(Cl)ccc2N(Cc2ccccc2)S3(=O)=O)cc1OC | 87% (inactive) |
| O=C(COc1ccc([N+](=O)[O-])cc1)N1CCC(c2nc3ccccc3s2)CC1 | 82% (inactive) |
| Cn1c(=O)cc(SCC(=O)NCc2ccc(F)cc2)c2ccc(Cl)cc21 | 91% (inactive) |
| Cc1ccc(C2c3[nH]c4ccccc4c3CCN2C(=O)CSc2ccccc2)cc1 (stereo not drawn) | 69% (inactive) |
| CCN(Cc1ccccc1)S(=O)(=O)c1ccc(F)c(C(=O)Nc2ccc(C(C)C)cc2)c1 | 101% (inactive) |
| Cc1ccc2c(c1)c(=O)c(C(=O)c1ccc3c(c1)OCO3)cn2Cc1cccc(F)c1 | 66% (inactive) |
| CN(C)c1ccc(CNC(=O)CCCn2ccc3cc(S(=O)(=O)N4CCCC4)ccc32)cc1 | 8% (active) |
| Cc1ccc(Cn2c(=O)n(Cc3ccccc3Cl)c(=O)c3cccnc32)cc1 | 69% (inactive) |
| Cc1cccc(-n2c(CCN3C(=O)c4ccccc4C3=O)nc3ccccc3c2=O)n1 | 87% (inactive) |
| CCS(=O)(=O)CCSc1nc(-c2ccc(Br)cc2)cc(-c2ccccc2)c1C#N | 85% (inactive) |
| CCOC(=O)c1cc(-c2ccc(C)cc2)n(CC(=O)Nc2ccc(OC)cc2OC)c1C | 97% (inactive) |

| SMILES | survival |
| --- | --- |
| Cc1ccccc1CSc1nc2cccnc2n1Cc1ccc(C(=O)NCCc2cccs2)cc1 | 47% (active) |
| CSc1ccc(CCNC(=O)c2c(C)oc3ncn(C)c(=O)c23)cc1 | -2% (active) |
| O=C(CSc1cn(CC(=O)N2CCOCC2)c2ccccc12)Nc1ccccc1C(F)(F)F | 65% (inactive) |
| C=CCn1c(SC(C)C)nc2sc3c(c2c1=O)CCCC3 | 71% (inactive) |
| Cc1ccc(-n2c(SCC(=O)NCc3ccccc3)nc3n[nH]c(C)c3c2=N)cc1Cl | -5% (active) |
| CCCCNC(=O)CCC1N=C2c3ccccc3N=C(SCC(=O)NCCc3ccc(OC)c(OC)c3)N2C1=O (stereo not drawn) | 64% (inactive) |
| COc1cccc(CNC(=O)c2ccc3c(c2)nc2n3CCC(C)C2)c1 (stereo not drawn) | 72% (inactive) |
| CN(C)CCNC(=O)c1ccc(Cn2c(SCc3ccc(F)cc3)nc3cccnc32)cc1 | 131% (inactive) |
| CCc1ccc(OCCCn2c(-c3ccc(Cl)cc3)nc3ccccc3c2=O)cc1 | 44% (active) |
| COc1ccc(-n2c(=O)c3ccc(C(=O)NCc4ccc(C)cc4)cc3n(CC(=O)Nc3cccc(F)c3)c2=O)cc1 | 79% (inactive) |
| COc1ccc(S(=O)(=O)NCCc2csc3nc(-c4ccccc4)nn23)cc1OC | 72% (inactive) |
| Cc1cccc(NC(=O)c2cc3c([nH]c2=O)CC(c2ccccc2)CC3=O)c1 (stereo not drawn) | 20% (active) |
| CCOC(=O)c1c(Nc2ccc(C)c(C)c2)nnc(-c2ccccc2)c1-c1ccccc1 | -5% (active) |
| Cc1ccc(C)c(N2CCN(C(=O)c3c(C)oc4nc(C)nc(N5CCOCC5)c34)CC2)c1 | 115% (inactive) |
| CCCCN(C)CCNC(=O)CN1C(=O)CSc2ccc(S(=O)(=O)N3CCCCC3)cc21 | 113% (inactive) |
| CCOc1ccc(C(=O)Nc2ccc(C(=O)OCc3cc(=O)n4c(C)csc4n3)cc2)cc1 | 88% (inactive) |
| O=C(NC1CC(=O)N(c2cccc(F)c2)C1)c1ccc(S(=O)(=O)N2CCCC2)cc1 (stereo not drawn) | 68% (inactive) |
| CCc1nnc2c3ccccc3nc(Nc3ccc(F)cc3C)n12 | 39% (active) |
| Cc1nn(C(=O)c2ccc(Br)cc2)c(C)c1Sc1ccccc1 | 2% (active) |
| COc1ccc(-c2[nH]c3ccccc3c2SCCNC(=O)c2cc(OC)c(OC)c(OC)c2)cc1 | 62% (inactive) |
| CC1=C(c2ccc(C)c(C)c2)S(=O)(=O)N(Cc2ccc(C(=O)NCc3ccc(C)cc3)cc2)C1=O | 92% (inactive) |
